In paper PMC5540273 (PLoS ONE, 2017):

System: WNK3
Conditions: concentration: 1 μM, replicates: in singlicate; n = 1
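Further: KINOMEscan kinase panel screen.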

Compound | %Inh
O=C(Nc1cccc(-c2nn3ccccc3c2-c2ccnc(Nc3cccc(F)c3)n2)c1)c1c(F)ccc(F)c1Cl [GSK357952] | 43%
c1ccc(-c2cnc3nccnn23)cc1 [AH20685] | 1%
CN(c1ccc(NC(=O)Nc2cc(C(F)(F)F)ccc2F)cc1)c1ccnc(Nc2ccc(S(N)(=O)=O)cc2)n1 [GW809893] | 0%
O=C(Nc1n[nH]c2cc(-c3ccoc3)ccc12)C1CC1 [SB-738481] | 0%
C[C@@H]1CC[C@@H](C(=O)Nc2ccccc2)CN1c1cc(-c2ccc3c(N)n[nH]c3c2)nc(N)n1 [GSK2286062] | 33%
O=C(Nc1cccc(-c2nn3ncccc3c2-c2ccnc(Nc3ccccc3)n2)c1)c1c(F)cccc1F [GSK198271] | 0%
COc1cccc(NC(=O)NC2CCN(c3ccnc(Nc4cc(OC)c(OC)c(OC)c4)n3)C2)c1 (stereo not drawn) [GSK1379763] | 26%
CN1CCN(CCCNc2nccc(-c3c(-c4ccc(F)cc4)nn4cc(C(F)(F)F)ccc34)n2)CC1 [GW621581] | 0%
Nc1n[nH]c2cnc(-c3ccccc3)cc12 [SB-642124] | 33%
Cc1occc1-c1ncc(OC[C@@H](N)Cc2c[nH]c3ccccc23)cc1-c1ccc2[nH]nc(C)c2c1.O=C(O)C(F)(F)F [GSK682037] | 0%
Cl.NC(=O)c1cccc(Nc2nccc(Nc3ccc(Oc4c(Cl)cccc4Cl)c(Cl)c3)n2)c1 [GW659009] | 12%
CCCCc1nn2ncccc2c1-c1ccnc(Nc2ccc(N3CCN(C)CC3)cc2)n1 [GW684941] | 54%
